eIF4E-4G inh: eIF4E/eIF4G interaction inhibition in translation initiation; P63073+Q04637; 220,000 compounds, 0.37% hits; TR-FRET eIF4E-eIF4GI(517-606) binding, 2 h; inhibition, % at 21.7 µM;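 also: 0% = full FRET control wells and 100% = background wells lacking eIF4GI fragment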
p47phox inh: p47phox (human) inhibition; inhibition, % at 24.7 µM; 220,000 compounds, 0.53% hits; p47phox/p22phox peptide binding, fluorescence polarization, 2 h;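 also: 0% = p47phox with labelled peptide and 100% = labelled peptide alone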
14-3-3 Bad inh: disrupts binding of bovine 14-3-3 zeta to phospho-Bad peptide; inhibition, % at 21.7 µM; 220,000 compounds, 0.71% hits; AID 781; TR-FRET 14-3-3zeta/Dy647-pBad peptide displacement, 1 h; P63103;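 active = inhibition above about 70%, limit read from the data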;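 also: 0% = full 14-3-3 plus peptide FRET controls and 100% = background without 14-3-3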
Bim-Mcl-1: disrupts Bim peptide binding to human Mcl-1; inhibition, % at 10 µM; 190,000 compounds, 0.1% hits; AID 1009; Bead-based flow cytometry, Bim peptide-Mcl-1 binding; Q07820; in the data active = inhibition above about 40%;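 also: 0% = no compound tracer wells and 100% = peptide blocker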
Mcl1-Bid inh: disrupts binding of human Mcl-1 to Bid peptide | Q07820 | TR-FRET Mcl-1/Bid-Dy647 peptide binding, 1536-well | inhibition, % at 21.7 µM | 220,000 compounds, 0.97% hits | AID 1021;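 active = compounds that cut the binding signal by more than half at the single screening dose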;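 also: His-tagged Mcl-1 with europium anti-His antibody binding Bid BH3 peptide; 0% = Mcl-1 plus peptide wells and 100% = peptide-only wells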
Mcl1 Noxa PPI: disrupts binding of human Mcl-1 to Noxa peptide; AID 1022; TR-FRET Mcl-1/Noxa peptide binding, 2 h; Q07820; 220,000 compounds, 1.5% hits; inhibition, % at 21.7 µM;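 active = compounds that cut the protein-peptide binding signal by more than 50% relative to plate controls in a single-dose test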;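 also: His-tagged Mcl-1 with rhodamine Noxa BH3 peptide and terbium anti-His antibody; 0% = Mcl-1 plus Noxa peptide wells and 100% = peptide-only wells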
* hit, by the source's call; / = no result shown; [ ] = dose if it differs, or a comment. An excerpt weighted towards active compounds, which were near 3.4% of everything screened.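 The calls were made as follows, unless noted: active = inhibition above about 30% (limit read from the data); inactive = the rest.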

SMILES	eIF4E-4G inh	p47phox inh	14-3-3 Bad inh	Bim-Mcl-1	Mcl1-Bid inh	Mcl1 Noxa PPI
O=C(c1ccc2c(c1)OCO2)N1CCC2(CC1)Oc1ccc(F)cc1C(=O)C21CC(c2ccccc2)=NO1 (stereo not given)	-2	3	-5	/	-25	11
CN1CCN(c2ccc([N+](=O)[O-])cc2/C=N/NC(=O)c2ccc(F)cc2)CC1	-1	-6	-7	-1	0	75*
CC1CN(C(=O)c2cccc(C(=O)N3CC(C)OC(C)C3)c2)CC(C)O1 (stereo not given)	-4	0	2	2	97*	13
CN(C)c1cccc2c(S(=O)(=O)N3CCOCC3)cccc12	7	59*	-2	-1	-13	6
COc1cccc(OC)c1OCC(O)CN1CCN(c2ccccc2)CC1 (stereo not given)	0	-15	72*	1	-25	16
Cc1noc(C)c1S(=O)(=O)Nc1ccc(C(=O)NC2CCCCC2C)cc1 (stereo not given)	1	2	85*	0	-18	-3
CCOc1ccc(OCCn2nnc3ccccc3c2=O)cc1	1	3	-9	-1	-10	2
Cc1c(/C(O)=C2\C(=O)C(=O)N(CCN(C)C)C2c2ccccc2)cnn1-c1ccccc1 (stereo not given)	1	-9	-4	/	-105	17
OCC1CCCN(c2nc(CN3CCCCC3)nc3scc(-c4ccccc4)c23)C1 (stereo not given)	2	-6	5	-2	97*	1
S=c1[nH]c2ccc3ccccc3c2[nH]1	7	-2	1	1	-46	12
O=C(CNC(=O)C(c1ccccc1)c1ccccc1)N/N=C/c1cccnc1	4	-7	3	/	-3	95*
COc1cc(C(=S)N2CCOCC2)ccc1OC(=O)/C=C/c1ccco1	-2	-3	-18	-1	-34	7
CN(C)S(=O)(=O)c1ccc(C(=O)Oc2coc(CSc3ncccn3)cc2=O)cc1	-2	-15	-3	-1	-28	-8
CCCN1C(=O)/C(=C/c2ccc(C)s2)SC1=Nc1ccc(OC)cc1	-1	-24	-4	0	-41	4
CCC(=O)Nc1nc2ccccc2n1CCN1CCOCC1	6	38*	0	-2	-16	-13
COc1ccc(N2CCN(c3ncnc4c3[nH]c3ccccc34)CC2)cc1	5	-12	-8	0	-25	34
CCN(C(=O)c1cccs1)c1nnc(-c2ccncc2)s1	-2	0	9	1	-12	5
CC1CCN(Cc2c(O)ccc3c2O/C(=C\c2ccco2)C3=O)CC1	7	-45	4	2	-12	56*
CC1CC(CC(C)C(=O)NC(=S)Nc2ccc(S(N)(=O)=O)cc2)C(=O)O1 (stereo not given)	0	-6	-8	-2	-22	16
Cc1ccc(-n2nnnc2SCC#N)cc1	-1	-12	71*	-1	-13	8
COc1ccc(C(CC(=O)N2CCCC(C)C2)c2c(OC)cc(OC)c3ccc(=O)oc23)cc1 (stereo not given)	-3	-2	3	/	-28	13
O=c1cc(-c2ccc([N+](=O)[O-])cc2)nc2cc(-c3ccc(F)cc3)[nH]n12	13	-9	1	0	-46	65*
O=C(CN1CCN(C2CCCCC2)CC1)Nc1ccc(Br)cc1	-4	3	4	-1	18	32
COc1ccc(NC(=O)c2cc3sccc3n2Cc2ccc(F)cc2)cc1OC	1	-22	5	-2	58*	-50
O=C(COc1ccc(S(=O)(=O)N2CCCC2)cc1)Nc1ccc2c(c1)OCCO2	0	0	-9	-4	-16	11
SMILES	eIF4E-4G inh	p47phox inh	14-3-3 Bad inh	Bim-Mcl-1	Mcl1-Bid inh	Mcl1 Noxa PPI
CC(=O)Nc1ccc2c(c1)OCCO2	/	/	/	38	/	/
O=C(c1cccc([N+](=O)[O-])c1)N1CCN(c2n[nH]c(=O)[nH]c2=O)CC1	-4	-18	-4	/	-41	-17
CCCS(=O)(=O)N1CCN(Cc2ccc3c(c2)c2ccccc2n3CC)CC1	1	-17	20	-6	33	26
Cc1cc(NCc2ccccn2)ccc1Br	5	-11	79*	0	10	-23
O=C(N/N=C/c1cccnc1)c1cc2c(ccc3ccccc32)o1	-37	-9	70	0	55*	49
O=S1(=O)CC/C(=N/Nc2ccc(C(F)(F)F)cn2)c2cc(F)ccc21	87*	0	9	2	21	14
COc1ccc(CN2CCN(S(=O)(=O)c3ccc(NC(C)=O)cc3)CC2)c(OC)c1OC	3	5	28	-1	30	27
N#Cc1c(N2CCN(c3ccc(F)cc3)CC2)nc(N)c2c(N)nc3c(c12)CC(=O)N3C1CC1	5	0	-19	4	-6	55*
Cc1ccc(C)n1-c1cc([N+](=O)[O-])ccc1-n1ccnc1	4	-8	-3	/	-10	18
O=C1ON=C(c2ccccc2)/C1=C/c1ccc(-c2ccccc2[N+](=O)[O-])o1	5	142*	22	-8	-11	67*
Cc1ccc(S(=O)(=O)n2nccc2-c2c(-c3ccc(Cl)cc3)noc2C)cc1	1	-10	-5	/	-1	-5
C=CCc1ccccc1OCC(O)CN(C(C)C)C(C)C (stereo not given)	6	1	71*	-1	-24	3
COc1ccc2c(C)cc(SCC(=O)N(C)C3CCS(=O)(=O)C3)nc2c1 (stereo not given)	10	-7	4	-4	3	5
COc1ccc(C(CC(=O)N2CCN(c3ccccc3)CC2)c2c(OC)cc(OC)c3c(-c4ccccc4)cc(=O)oc23)cc1 (stereo not given)	4	-98	4	/	-49	3
CCOC(=O)N1CCC(N2CCN(S(=O)(=O)c3ccc4ccccc4c3)CC2)CC1	-5	0	70*	0	27	8
C=CCNC(=O)c1onc(CSc2cccc(OC)c2)c1C(=O)O	1	32*	18	-1	11	21
CCn1c2ccccc2c2cc(NC(=O)CNCC3CCCO3)ccc21 (stereo not given)	6	-1	29	-1	5	52*
CNC(=O)c1cc(Nc2nnc(-c3ccc(O)cc3)c3ccccc23)ccc1OC	-2	-6	-4	0	-29	27
C#Cc1ccc([C@H]2C=C(C(=O)NC3CC3)O[C@@H](OCC)[C@@H]2CCCO)cc1	-1	-2	-2	1	-7	-5
CCOc1ccc(N(CC(=O)NCCc2ccc(Cl)cc2)S(=O)(=O)c2c(C)[nH]c(=O)[nH]c2=O)cc1	-3	-7	-1	-2	-10	-16
Cc1nn(Cc2ccccc2)c(Cl)c1C(=O)NCc1ccco1	0	-10	-4	-2	-38	17
CC(C)Cn1cc(C(=O)N2CCC(C)CC2)c2c3ccccc3n(C)c2c1=O	15	3	22	1	-1	22
Cc1cc(C)n(-c2nc3ccccc3c(=O)n2OCc2ccc(F)cc2)n1	-3	6	70*[fluorescence artefact?]	1	13	16
